Consider 40 compounds from PubChem BioAssay (NCATS).

Records with an inconclusive call do not appear. Active and inactive are the calls of the source. Calls come from the whole dose curve; as a rule, active = well fitted curve in the direction sought with a large enough effect; inconclusive = small, poorly fitted or top-dose-only effect, or another doubt; inactive = no such curve, though single readings can be large or run the other way. Where a SMILES comes first, the peptide text is derived from it. [ ]: non-standard residue; d: D form. pGlu = O=C1CC[C@@H](C(=O)O)N1

Chain of Protein phosphatase 1D (Homo sapiens) (O15297 whole entry, looked up): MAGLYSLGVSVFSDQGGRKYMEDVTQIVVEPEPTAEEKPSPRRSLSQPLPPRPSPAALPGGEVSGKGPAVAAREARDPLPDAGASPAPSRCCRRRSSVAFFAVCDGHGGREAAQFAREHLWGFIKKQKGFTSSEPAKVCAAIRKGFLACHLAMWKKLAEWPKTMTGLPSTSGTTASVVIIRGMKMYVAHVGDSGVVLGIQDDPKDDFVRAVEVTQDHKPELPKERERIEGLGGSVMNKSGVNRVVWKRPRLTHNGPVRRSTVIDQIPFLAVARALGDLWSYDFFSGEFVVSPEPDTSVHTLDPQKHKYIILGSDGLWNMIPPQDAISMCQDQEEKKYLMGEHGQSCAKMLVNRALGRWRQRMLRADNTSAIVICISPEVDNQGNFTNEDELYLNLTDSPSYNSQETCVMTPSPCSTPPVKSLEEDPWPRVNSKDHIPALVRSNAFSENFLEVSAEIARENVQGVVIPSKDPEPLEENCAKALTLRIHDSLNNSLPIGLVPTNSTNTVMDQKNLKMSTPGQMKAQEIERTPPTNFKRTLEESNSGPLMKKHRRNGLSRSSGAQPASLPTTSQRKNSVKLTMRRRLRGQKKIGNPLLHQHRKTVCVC

The target of this assay is Protein phosphatase 1D (Homo sapiens) (UniProt O15297). Nature of the assay: Rhodamine-PBP qHTS Assay for Modulators of WT P53-Induced Phosphatase 1 (WIP1) (AID 1347425). As to conditions: recombinant WIP1, Rhodamine-PBP phosphate fluorescence, real-time; series mostly up to 57.5 µM; activity change, negative = inhibition: at the top concentration. An excerpt:
Assay Provider (PI): Nathan Coussens Ph.D.
National Center for Advancing Translational Sciences (NCATS), Rockville, MD
National Institute of Health (NIH), Bethesda, Maryland
WT P53-Induced Phosphatase 1 (WIP1) is a member of the magnesium-dependent serine/threonine protein phosphatase (PPM) family and is induced by P53 in response to DNA damage. In several human cancers, the WIP1 protein is overexpressed, which is generally associated with a worse prognosis. Although WIP1 is an attractive therapeutic target, no potent, selective, and bioactive small-molecule modulator with favorable pharmacokinetics has been reported. Phosphatase enzymes are among the most challenging targets for small molecules because of the difficulty of achieving both modulator selectivity and bioavailability. Another major obstacle has been the availability of robust and physiologically relevant phosphatase assays that are suitable for high-throughput screening.
Here, we describe two orthogonal biochemical WIP1 activity assays that utilize phosphopeptides from native WIP1 substrates. We optimized a RapidFire MS assay to quantify the enzymatically dephosphorylated peptide reaction product in a 384-well format. Additionally, a redshifted Rhodamine-PBP fluorescence assay was optimized in a 1,536-well format to enable real-time WIP1 activity measurements through the detection of the orthogonal reaction product, Pi. We validated these two optimized assays by quantitative high-throughput screening against the National Center for Advancing Translational Sciences (NCATS) Pharmaceutical Collection and used secondary assays to confirm and evaluate inhibitors identified in the primary screen.
SEQUENCE No. (e.g., 1, 2, 3, etc.); […] (e.g., Cells, Incubation, Reagent, etc.); VALUE; DESCRIPTION
1; Reagent; 3 uL; WIP1 (6.7 nM), Rh-PBP (13.3 uM), columns 1-48
3; Library Compounds; 23 nL; NCATS Pharmaceutical Collection, column 5-48
4; Control Compounds; DMSO in column 2, GSK2830371 (57.5 uM, final) in 3-fold serial dilutions in column 3, GSK2830371 (1.15 uM, final) in column 4
5; Time; 1 hr; incubation
6; Detection; fluorescence (f0); ViewLux, excitation filter = 525 nm, emission filter = 598 nm
7; Reagent; 1 uL; VEPP-pS-QETFS (40 uM), columns 2-48
8; Detection; fluorescence (f1); ViewLux, excitation filter = 525 nm, emission filter = 598 nm
NOTES (numbers refer to sequence above)
1 & 2; Black medium binding Greiner 1536-well plates (# 789176-F); assay buffer: 50 mM Tris-HCl pH 7.5, 30 mM MgCl2, 1mM TCEP, 0.1 mM EGTA, 75 ug/mL BSA; dispensed with a BioRaptr liquid handler (Beckman Coulter).
3 & 4; Kalypsys pintool (equipped with 1536 pinhead, Wako USA) transfer. Tip wash sequence: DMSO, methanol, 3 sec vacuum dry.
5; Room temperature incubation.
7; VEPPL-pS-QETFS in assay buffer dispensed with a BioRaptr; final reaction conditions: 5 nM WIP1, 10 uM VEPPL-pS-QETFS, 10 uM Rh-PBP, 50 mM Tris-HCl pH 7.5, 30 mM MgCl2, 1 mM TCEP, 0.1 mM EGTA, 75 ug/mL BSA.
8; Measurement taken at 1 min intervals for 11 min. Delta readout = f1 - f0.
On the technique in general: qHTS replaces the single test concentration by a dilution series.
With `CC(C)(C)c1cc(C=O)cc(C(C)(C)C)c1O`, the “activity change, negative = inhibition” value was 1.47% (inactive).

Take `O=C(Oc1ccccc1)c1ccccc1O`: the “activity change, negative = inhibition” value is 12.4% (inactive).

For the compound `CCN1CCN(C(=O)N[C@@H](C(=O)N[C@@H]2C(=O)N3[C@@H]2SC(C)(C)[C@H]3C(=O)O)c2ccccc2)C(=O)C1=O`, the “activity change, negative = inhibition” value is 6.93% (inactive).

In the case of `O=C(O)c1[nH]n(-c2ccc(S(=O)(=O)O)cc2)c(=O)c1N=Nc1ccc(S(=O)(=O)O)cc1`, the “activity change, negative = inhibition” value is -12.2% (inactive).

Consider `CC(C)(C)c1ccc(C(=O)CCCCl)cc1`, for which the “activity change, negative = inhibition” value was 12% (inactive).

In the case of `CNC[C@H](O)[C@@H](O)[C@H](O)[C@H](O)CO`, the “activity change, negative = inhibition” value was 8.96% (inactive).

With `Cc1ccc(CCn2c3c(c4cc(Cl)ccc42)CN(C)CC3)cn1`, the “activity change, negative = inhibition” value was 13.9% (inactive).

Consider `Cc1cccc(C)c1NC(=O)c1cc(S(N)(=O)=O)c(Cl)cc1O`, for which the “activity change, negative = inhibition” value was 5.41% (inactive).

For `C[C@H]1C[C@H](O)c2ccsc2S1(=O)=O`, the “activity change, negative = inhibition” value was 1.18% (inactive).

Regarding `Nc1ccc(C(=O)N2CC3CC(CN(Cc4ccccc4)C3)C2)cc1`, the “activity change, negative = inhibition” value was 15.3% (inactive).

As to `N=C(N)c1ccc(OCCCOc2ccc(C(=N)N)cc2)cc1`, the “activity change, negative = inhibition” value was 11.4% (inactive).

Consider `CN(C)CCOC1=Cc2ccccc2Sc2ccc(Cl)cc21`, for which the “activity change, negative = inhibition” value was 27.2% (inactive).

As for `CCCCCCCCCCCC[N+](C)(C)Cc1ccccc1`, the “activity change, negative = inhibition” value is 27% (inactive).

On to `CNC(=O)c1c(I)c(NC(C)=O)c(I)c(C(=O)O)c1I`, for which the “activity change, negative = inhibition” value was -3.48% (inactive).

`CN(C)CCOC(c1ccccc1)c1ccc(Br)cc1` (stereo not given): the “activity change, negative = inhibition” value is 2.05% (inactive).

Regarding `Cc1c(N)cccc1C(F)(F)F`, the “activity change, negative = inhibition” value is 0.754% (inactive).

In the case of `CCCc1ncc(C(=O)O)s1`, the “activity change, negative = inhibition” value was 2.55% (inactive).

As to `CC(C)C[C@H](NC(=O)CNC(=O)[C@H](Cc1ccc(O)cc1)NC(=O)[C@H](CO)NC(=O)[C@H](Cc1c[nH]c2ccccc12)NC(=O)[C@H](Cc1cnc[nH]1)NC(=O)[C@@H]1CCC(=O)N1)C(=O)N[C@@H](CCCN=C(N)N)C(=O)N1CCC[C@H]1C(=O)NCC(N)=O` (stereo in doubt), the “activity change, negative = inhibition” value is 8.22% (inactive).

As to `CCOc1c(N2CCOCC2)cnn(C)c1=O`, the “activity change, negative = inhibition” value was -1.78% (inactive).

`CC(=O)OCC(=O)[C@@]1(O)[C@H](OC(C)=O)C[C@H]2[C@@H]3CCC4=CC(=O)C=C[C@]4(C)[C@@]3(F)[C@@H](O)C[C@@]21C`: the “activity change, negative = inhibition” value is 10.2% (inactive).

For `c1ccc2occc2c1`, the “activity change, negative = inhibition” value is 13.3% [at 116 µM] (inactive).

Take `CCC(C(=O)OCCN1CCOC(c2ccccc2)C1C)c1ccccc1` (stereo not given): the “activity change, negative = inhibition” value is 31.8% (inactive).

`CCOC(=O)Cn1cccc1-c1nc(-c2ccc(OC)cc2)c(-c2ccc(OC)cc2)s1`: the “activity change, negative = inhibition” value is -7.8% (inactive).

`CC(NC(CCc1ccccc1)C(=O)O)C(=O)N1C(=O)N(C)CC1C(=O)O` (stereo not given): the “activity change, negative = inhibition” value is 7.72% (inactive).

As to `COC(=O)c1cc(Cl)ccc1NS(=O)(=O)C(F)(F)F`, the “activity change, negative = inhibition” value was -18.4% (inactive).

Turning to `CC(=O)O[C@@H]1CC2C3CCc4cc(OC(=O)c5ccccc5)ccc4C3CCC2(C)[C@H]1OC(C)=O` (stereo not given in full), the “activity change, negative = inhibition” value is 2.62% (inactive).

For the compound `C[C@H](N)C(=O)N[C@@H](C)C(=O)NC1[C@H]2CN(c3nc4c(cc3F)c(=O)c(C(=O)O)cn4-c3ccc(F)cc3F)C[C@@H]12` (stereo not given in full), the “activity change, negative = inhibition” value was 7.86% (inactive).

Turning to `CCn1ccc(NS(=O)(=O)c2ccc(N)cc2)nc1=O`, the “activity change, negative = inhibition” value is 8.73% (inactive).

Regarding `CO/N=C(/C(=O)N[C@@H]1C(=O)N2C(C(=O)OCOC(=O)C(C)(C)C)=C(C)CS[C@H]12)c1csc(N)n1`, the “activity change, negative = inhibition” value was -2.19% (inactive).

Consider `CC(=O)c1ccc(O)c(C(N)=O)c1`, for which the “activity change, negative = inhibition” value is -0.538% (inactive).

For `CCN(CC)CC(=O)Nc1c(C)cccc1C(=O)OC`, the “activity change, negative = inhibition” value is 4.63% (inactive).

Take `CCCCCC(=O)O[C@]1(C(C)=O)CC[C@H]2[C@@H]3CCC4=CC(=O)CC[C@]4(C)[C@H]3CC[C@@]21C`: the “activity change, negative = inhibition” value is 7.72% (inactive).

`CCCCCCOC(=O)NC(=N)c1ccc(NCc2nc3cc(C(=O)N(CCC(=O)OCC)c4ccccn4)ccc3n2C)cc1`: the “activity change, negative = inhibition” value is 27.3% (inactive).

Turning to `COC(=O)CCCCC(CCSS/C(CCO)=C(\C)N(C=O)Cc1cnc(C)nc1N)SC(C)=O` (stereo not given), the “activity change, negative = inhibition” value was -17.7% (inactive).

In the case of `CN(C(=O)C(Cl)Cl)c1ccc(OC(=O)c2ccco2)cc1`, the “activity change, negative = inhibition” value is 0.464% (inactive).

On to `O=C(c1ccccc1)c1ccccc1`, for which the “activity change, negative = inhibition” value was 9.73% (inactive).

Regarding `Cc1ccccc1C(=O)N1CC/C(=N\OS(=O)(=O)O)c2ccc(Cl)cc21`, the “activity change, negative = inhibition” value is -16.8% (inactive).

With `c1ccc(C(O[C@H]2CCCN(CCc3ccc4c(c3)OCO4)C2)c2ccccc2)cc1`, the “activity change, negative = inhibition” value is 23.8% (inactive).

With `CCCCCCCCCCCCCCCCCCNC(=O)OC1CCN(C(=O)OC[C@H](COC(=O)N(Cc2cccc[n+]2CC)C(=O)c2ccccc2OC)OC)CC1`, the “activity change, negative = inhibition” value was 13.1% (inactive).

With `CCNC(=O)[C@@H]1CCCN1C(=O)[C@H](CCCN=C(N)N)NC(=O)[C@H](CC(C)C)NC(=O)CNC(=O)[C@H](Cc1ccc(O)cc1)NC(=O)[C@H](CO)NC(=O)[C@H](Cc1c[nH]c2ccccc12)NC(=O)[C@H](Cc1cnc[nH]1)NC(=O)[C@@H]1CCC(=O)N1` ([pGlu]HWSYGLRP-NHEt), the “activity change, negative = inhibition” value is 11.4% (inactive).
